In paper PMC7862700, “An all-to-all approach to the identification of sequence-specific readers for epigenetic DNA modifications on cytosine” one finds binding signal data, which are given here for one sequence.

Test in all cases: DAPPL (digital affinity profiling via proximity ligation, sequencing); 10 mM Tris-HCl pH 7.5, 50 mM NaCl, 1 mM DTT, 4% glycerol, room temperature, 30 min; GST-TFs on glutathione beads, 16-mer random dsDNA library, 0.1% formaldehyde crosslink after washing; high values mean tight binding
In one experiment the target is T1, FLI1 (Homo sapiens, UniProt Q01543 1-452).
T1 sequence: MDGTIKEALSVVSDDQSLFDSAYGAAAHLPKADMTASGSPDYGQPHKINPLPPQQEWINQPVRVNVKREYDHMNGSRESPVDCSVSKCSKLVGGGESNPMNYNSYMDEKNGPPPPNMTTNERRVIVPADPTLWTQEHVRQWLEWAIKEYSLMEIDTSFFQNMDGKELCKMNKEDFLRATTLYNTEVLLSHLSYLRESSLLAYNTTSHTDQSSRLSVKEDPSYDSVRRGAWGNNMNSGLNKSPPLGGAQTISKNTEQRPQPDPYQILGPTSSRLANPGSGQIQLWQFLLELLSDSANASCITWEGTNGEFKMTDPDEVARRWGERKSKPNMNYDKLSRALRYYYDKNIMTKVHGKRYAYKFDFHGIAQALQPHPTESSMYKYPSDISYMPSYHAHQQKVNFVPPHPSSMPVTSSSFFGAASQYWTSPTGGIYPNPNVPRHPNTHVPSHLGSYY
The note with it: protein: recombinant; tags: N-terminal GST; dsDNA, one strand shown. An outline of the steps: (§1)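 Pools of DNA-barcoded human transcription factors, expressed in yeast as GST fusions on glutathione beads and combined with a tag-only sample, were incubated with 200 nmole of a 16-mer random double-stranded DNA library. Incubation took 30 min at room temperature in Tris/NaCl/DTT/glycerol buffer and was followed by washing, 0.1% formaldehyde crosslinking, proximity ligation (BsaI/T4 ligase, 1 h, 37 °C), PCR amplification and sequencing on an Illumina NextSeq500. Binding signal is the ratio of a hexamer's read frequency for a factor to its frequency for the tag-only sample.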

The target in the next experiment is T2, ELK1 (Homo sapiens, UniProt P19419 1-428).
T2 sequence: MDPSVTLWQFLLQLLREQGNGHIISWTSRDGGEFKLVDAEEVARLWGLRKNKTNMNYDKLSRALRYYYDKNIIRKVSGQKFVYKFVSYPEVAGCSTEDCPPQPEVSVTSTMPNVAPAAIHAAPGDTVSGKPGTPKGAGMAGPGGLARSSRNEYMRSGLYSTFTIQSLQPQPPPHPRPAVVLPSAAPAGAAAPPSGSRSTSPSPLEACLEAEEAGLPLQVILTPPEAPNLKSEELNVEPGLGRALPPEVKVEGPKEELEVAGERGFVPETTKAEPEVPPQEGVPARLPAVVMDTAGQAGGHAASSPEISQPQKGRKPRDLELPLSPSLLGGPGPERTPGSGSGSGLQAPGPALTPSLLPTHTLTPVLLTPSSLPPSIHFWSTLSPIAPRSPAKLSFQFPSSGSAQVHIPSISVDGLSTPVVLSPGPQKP
The note with it: protein: recombinant; tags: N-terminal GST; dsDNA, one strand shown. The method, boiled down:
as §1

Another experiment deals with T3, GABPA (Homo sapiens, UniProt Q06546 1-454).
T3 sequence: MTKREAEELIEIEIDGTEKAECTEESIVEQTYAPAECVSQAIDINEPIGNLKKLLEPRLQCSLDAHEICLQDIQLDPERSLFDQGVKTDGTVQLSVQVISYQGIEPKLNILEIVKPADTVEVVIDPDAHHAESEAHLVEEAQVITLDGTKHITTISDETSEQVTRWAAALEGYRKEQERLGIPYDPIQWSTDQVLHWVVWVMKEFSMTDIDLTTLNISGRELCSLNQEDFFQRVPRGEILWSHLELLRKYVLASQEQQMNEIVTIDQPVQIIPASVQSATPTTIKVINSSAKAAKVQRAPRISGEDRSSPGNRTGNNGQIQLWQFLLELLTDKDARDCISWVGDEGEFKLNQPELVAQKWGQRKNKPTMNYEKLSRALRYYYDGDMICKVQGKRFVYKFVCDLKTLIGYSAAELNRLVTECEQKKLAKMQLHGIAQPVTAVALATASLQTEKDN
The note with it: protein: recombinant; tags: N-terminal GST; dsDNA, one strand shown. The method, boiled down: as §1

A further experiment has as its target T4, ERG (Homo sapiens, UniProt P11308 1-479).
T4 sequence: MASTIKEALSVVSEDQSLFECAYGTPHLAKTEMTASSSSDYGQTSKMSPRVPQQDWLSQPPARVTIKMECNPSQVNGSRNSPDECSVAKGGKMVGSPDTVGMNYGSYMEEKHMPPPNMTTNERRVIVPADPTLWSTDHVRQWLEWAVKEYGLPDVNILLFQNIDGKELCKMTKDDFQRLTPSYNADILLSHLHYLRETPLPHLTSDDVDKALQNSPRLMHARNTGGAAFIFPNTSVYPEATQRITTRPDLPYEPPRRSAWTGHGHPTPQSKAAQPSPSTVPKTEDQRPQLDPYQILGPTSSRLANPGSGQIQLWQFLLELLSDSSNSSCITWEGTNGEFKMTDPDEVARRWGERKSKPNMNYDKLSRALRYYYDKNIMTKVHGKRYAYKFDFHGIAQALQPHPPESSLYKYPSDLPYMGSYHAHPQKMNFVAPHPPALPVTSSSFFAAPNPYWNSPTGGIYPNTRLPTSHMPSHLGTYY
The note with it: protein: recombinant; tags: N-terminal GST; dsDNA, one strand shown. An outline of the steps:
as §1

For another experiment, the target named is ELF1 (Homo sapiens, UniProt P32519 1-619). The note with it: protein: recombinant; tags: N-terminal GST; dsDNA, one strand shown. The method, boiled down: as §1
In the next experiment the target is T5, EHF (Homo sapiens, UniProt Q9NZC4 1-300).
T5 sequence: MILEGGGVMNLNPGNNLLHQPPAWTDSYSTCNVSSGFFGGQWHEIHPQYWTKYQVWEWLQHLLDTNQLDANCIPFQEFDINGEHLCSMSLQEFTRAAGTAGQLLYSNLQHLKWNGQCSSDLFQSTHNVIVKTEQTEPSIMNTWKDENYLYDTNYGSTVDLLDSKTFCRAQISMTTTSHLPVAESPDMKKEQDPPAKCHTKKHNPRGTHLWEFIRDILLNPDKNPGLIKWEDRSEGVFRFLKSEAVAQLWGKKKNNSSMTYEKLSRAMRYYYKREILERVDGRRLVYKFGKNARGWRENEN
The note with it: protein: recombinant; tags: N-terminal GST; dsDNA, one strand shown. An outline of the steps: as §1

For another experiment, the target named is SPI1 (Homo sapiens, UniProt P17947 1-270). The note with it: protein: recombinant; tags: N-terminal GST; dsDNA, one strand shown. An outline of the steps: as §1
Another experiment concerns the target SPIB (Homo sapiens, UniProt Q01892 1-262). The note with it: protein: recombinant; tags: N-terminal GST; dsDNA, one strand shown. The method, boiled down:
as §1

Another experiment has as its target T6, ELK3 (Homo sapiens, UniProt P41970 1-407).
T6 sequence: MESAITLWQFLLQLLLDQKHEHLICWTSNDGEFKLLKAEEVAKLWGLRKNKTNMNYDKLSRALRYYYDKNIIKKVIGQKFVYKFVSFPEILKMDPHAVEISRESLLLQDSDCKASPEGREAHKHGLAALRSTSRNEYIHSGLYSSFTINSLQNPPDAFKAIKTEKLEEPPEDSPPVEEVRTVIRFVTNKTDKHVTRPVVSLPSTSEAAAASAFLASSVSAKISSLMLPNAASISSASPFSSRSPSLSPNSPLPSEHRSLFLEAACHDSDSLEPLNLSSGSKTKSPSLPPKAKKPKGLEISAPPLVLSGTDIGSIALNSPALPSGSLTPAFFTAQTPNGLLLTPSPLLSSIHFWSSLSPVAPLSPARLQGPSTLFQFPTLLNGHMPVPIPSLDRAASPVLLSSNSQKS
The note with it: protein: recombinant; tags: N-terminal GST; dsDNA, one strand shown. An outline of the steps:
as §1

In another experiment the target is T7, FEV (Homo sapiens, UniProt Q99581 1-238).
T7 sequence: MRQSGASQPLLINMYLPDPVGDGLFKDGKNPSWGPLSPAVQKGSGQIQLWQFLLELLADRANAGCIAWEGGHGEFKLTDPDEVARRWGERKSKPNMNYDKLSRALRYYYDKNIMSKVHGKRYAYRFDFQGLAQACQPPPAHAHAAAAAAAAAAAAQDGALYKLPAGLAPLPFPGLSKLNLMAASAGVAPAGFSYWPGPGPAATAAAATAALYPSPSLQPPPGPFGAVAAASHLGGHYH
The note with it: protein: recombinant; tags: N-terminal GST; dsDNA, one strand shown. An outline of the steps:
as §1

In the next experiment the target is ETV5 (Homo sapiens, UniProt P41161 1-510). The note with it: protein: recombinant; tags: N-terminal GST; dsDNA, one strand shown. The method, boiled down: as §1
The target of a further experiment is HSF1 (Homo sapiens, UniProt Q00613 1-529). The note with it: protein: recombinant; tags: N-terminal GST; chain copies: 3; dsDNA, one strand shown. An outline of the steps: as §1
The target of another experiment is T8, SPIC (Homo sapiens, UniProt Q8N5J4 1-248).
T8 sequence: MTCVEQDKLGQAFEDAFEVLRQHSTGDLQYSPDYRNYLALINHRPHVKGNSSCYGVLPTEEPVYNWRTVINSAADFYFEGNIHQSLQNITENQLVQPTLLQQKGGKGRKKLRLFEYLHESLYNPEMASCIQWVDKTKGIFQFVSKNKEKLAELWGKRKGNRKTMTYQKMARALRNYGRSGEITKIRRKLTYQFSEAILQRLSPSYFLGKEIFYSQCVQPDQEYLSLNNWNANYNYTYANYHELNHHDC
The note with it: protein: recombinant; tags: N-terminal GST; dsDNA, one strand shown. An outline of the steps: as §1

For another experiment, the target named is ELF4 (Homo sapiens, UniProt Q99607 1-663). The note with it: protein: recombinant; tags: N-terminal GST; dsDNA, one strand shown. An outline of the steps:
as §1

The target of another experiment is T9, ELK4 (Homo sapiens, UniProt P28324-2 1-405).
T9 sequence: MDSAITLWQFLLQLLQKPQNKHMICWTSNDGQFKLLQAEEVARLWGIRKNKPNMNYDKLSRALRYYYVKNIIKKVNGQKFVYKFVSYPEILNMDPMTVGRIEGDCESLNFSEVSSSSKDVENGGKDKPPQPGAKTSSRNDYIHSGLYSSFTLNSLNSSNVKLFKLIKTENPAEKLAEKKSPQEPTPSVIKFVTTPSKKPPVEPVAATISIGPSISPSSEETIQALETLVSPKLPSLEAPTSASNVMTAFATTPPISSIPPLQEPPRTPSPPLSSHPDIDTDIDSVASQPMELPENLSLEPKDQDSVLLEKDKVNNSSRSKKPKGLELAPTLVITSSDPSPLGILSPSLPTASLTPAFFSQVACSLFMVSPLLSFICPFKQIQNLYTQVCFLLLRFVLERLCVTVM
The note with it: protein: recombinant; tags: N-terminal GST; dsDNA, one strand shown. The method, boiled down:
as §1

In another experiment the target is T10, ETV2 (Homo sapiens, UniProt O00321 1-342).
T10 sequence: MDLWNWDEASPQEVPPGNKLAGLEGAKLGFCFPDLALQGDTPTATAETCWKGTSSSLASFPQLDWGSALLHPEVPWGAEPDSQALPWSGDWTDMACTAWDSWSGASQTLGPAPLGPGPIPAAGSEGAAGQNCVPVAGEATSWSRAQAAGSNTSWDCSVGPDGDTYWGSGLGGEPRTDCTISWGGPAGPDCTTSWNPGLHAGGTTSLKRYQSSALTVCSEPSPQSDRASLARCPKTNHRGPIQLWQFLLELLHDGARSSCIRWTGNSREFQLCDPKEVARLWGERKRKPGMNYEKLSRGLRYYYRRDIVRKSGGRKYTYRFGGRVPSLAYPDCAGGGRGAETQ
The note with it: protein: recombinant; tags: N-terminal GST; dsDNA, one strand shown. The method, boiled down:
as §1

A further experiment addresses T11, ELF3 (Homo sapiens, UniProt P78545 1-371).
T11 sequence: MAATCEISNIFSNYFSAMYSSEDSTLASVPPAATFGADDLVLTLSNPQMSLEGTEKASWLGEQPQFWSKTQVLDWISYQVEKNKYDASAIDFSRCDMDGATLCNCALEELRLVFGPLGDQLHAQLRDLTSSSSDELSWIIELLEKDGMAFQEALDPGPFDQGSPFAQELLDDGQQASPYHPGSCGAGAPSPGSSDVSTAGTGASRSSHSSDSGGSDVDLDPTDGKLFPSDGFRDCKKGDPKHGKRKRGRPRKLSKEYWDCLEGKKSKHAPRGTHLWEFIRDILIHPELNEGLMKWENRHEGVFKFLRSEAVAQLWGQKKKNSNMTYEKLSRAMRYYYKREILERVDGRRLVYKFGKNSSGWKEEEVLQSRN
The note with it: protein: recombinant; tags: N-terminal GST; dsDNA, one strand shown. An outline of the steps:
as §1

The target in another experiment is CRX (Homo sapiens, UniProt O43186 1-299). The note with it: protein: recombinant; tags: N-terminal GST; dsDNA, one strand shown. An outline of the steps: as §1
CRX, sequence (O43186 whole entry): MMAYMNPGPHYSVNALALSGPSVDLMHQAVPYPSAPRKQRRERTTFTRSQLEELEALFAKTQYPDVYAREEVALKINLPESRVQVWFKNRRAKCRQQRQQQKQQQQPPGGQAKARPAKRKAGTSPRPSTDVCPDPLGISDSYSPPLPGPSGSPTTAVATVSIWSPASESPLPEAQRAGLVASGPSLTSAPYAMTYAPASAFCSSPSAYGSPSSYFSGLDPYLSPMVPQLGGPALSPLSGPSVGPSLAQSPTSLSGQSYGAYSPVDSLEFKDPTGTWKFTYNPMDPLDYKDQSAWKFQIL

ELF1, sequence (P32519 whole entry): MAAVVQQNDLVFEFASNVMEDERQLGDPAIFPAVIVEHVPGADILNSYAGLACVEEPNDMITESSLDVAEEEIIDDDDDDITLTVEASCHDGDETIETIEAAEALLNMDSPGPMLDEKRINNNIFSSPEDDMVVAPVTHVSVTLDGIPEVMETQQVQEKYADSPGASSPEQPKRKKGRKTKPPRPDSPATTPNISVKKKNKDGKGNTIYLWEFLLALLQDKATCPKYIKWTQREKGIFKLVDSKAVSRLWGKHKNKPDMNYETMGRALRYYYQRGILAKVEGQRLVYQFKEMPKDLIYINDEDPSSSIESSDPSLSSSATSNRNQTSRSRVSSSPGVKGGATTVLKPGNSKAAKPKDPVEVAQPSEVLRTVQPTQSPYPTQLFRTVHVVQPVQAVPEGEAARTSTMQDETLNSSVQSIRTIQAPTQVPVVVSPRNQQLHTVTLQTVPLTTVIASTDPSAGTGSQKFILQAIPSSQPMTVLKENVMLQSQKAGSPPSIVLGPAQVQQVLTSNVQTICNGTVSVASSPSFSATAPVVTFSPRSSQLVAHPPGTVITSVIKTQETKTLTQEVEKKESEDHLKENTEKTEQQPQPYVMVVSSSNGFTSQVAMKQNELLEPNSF
ELF4, sequence (Q99607 whole entry): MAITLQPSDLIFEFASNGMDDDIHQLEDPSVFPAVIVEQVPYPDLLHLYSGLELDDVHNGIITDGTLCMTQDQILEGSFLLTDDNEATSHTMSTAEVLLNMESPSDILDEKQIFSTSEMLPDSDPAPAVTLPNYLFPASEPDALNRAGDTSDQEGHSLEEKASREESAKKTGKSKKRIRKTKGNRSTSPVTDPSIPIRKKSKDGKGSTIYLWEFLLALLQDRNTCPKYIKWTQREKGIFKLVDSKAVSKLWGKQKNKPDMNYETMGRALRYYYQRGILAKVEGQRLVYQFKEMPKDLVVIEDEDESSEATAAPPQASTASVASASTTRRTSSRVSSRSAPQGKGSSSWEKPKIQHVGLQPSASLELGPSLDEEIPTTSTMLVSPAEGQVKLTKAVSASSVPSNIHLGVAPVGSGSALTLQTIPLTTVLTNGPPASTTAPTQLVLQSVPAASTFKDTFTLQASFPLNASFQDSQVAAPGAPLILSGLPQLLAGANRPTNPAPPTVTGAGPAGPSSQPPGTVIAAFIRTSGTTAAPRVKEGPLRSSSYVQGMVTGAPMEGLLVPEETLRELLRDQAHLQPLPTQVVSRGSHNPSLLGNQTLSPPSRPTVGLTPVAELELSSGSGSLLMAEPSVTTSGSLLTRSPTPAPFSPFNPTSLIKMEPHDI
ETV5, sequence (P41161 whole entry): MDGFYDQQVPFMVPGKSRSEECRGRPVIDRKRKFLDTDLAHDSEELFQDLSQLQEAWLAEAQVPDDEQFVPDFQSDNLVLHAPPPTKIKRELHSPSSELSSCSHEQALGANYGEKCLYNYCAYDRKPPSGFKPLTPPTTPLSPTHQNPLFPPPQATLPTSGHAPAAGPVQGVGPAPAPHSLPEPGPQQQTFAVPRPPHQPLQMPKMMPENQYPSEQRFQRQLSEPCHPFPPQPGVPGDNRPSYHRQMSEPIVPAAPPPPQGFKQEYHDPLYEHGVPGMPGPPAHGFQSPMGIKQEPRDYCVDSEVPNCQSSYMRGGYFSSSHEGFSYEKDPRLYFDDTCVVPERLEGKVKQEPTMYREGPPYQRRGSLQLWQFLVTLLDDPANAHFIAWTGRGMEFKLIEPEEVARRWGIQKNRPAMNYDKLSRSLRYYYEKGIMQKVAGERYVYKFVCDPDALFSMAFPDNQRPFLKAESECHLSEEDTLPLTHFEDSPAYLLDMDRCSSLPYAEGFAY
SPIB, sequence (Q01892 whole entry): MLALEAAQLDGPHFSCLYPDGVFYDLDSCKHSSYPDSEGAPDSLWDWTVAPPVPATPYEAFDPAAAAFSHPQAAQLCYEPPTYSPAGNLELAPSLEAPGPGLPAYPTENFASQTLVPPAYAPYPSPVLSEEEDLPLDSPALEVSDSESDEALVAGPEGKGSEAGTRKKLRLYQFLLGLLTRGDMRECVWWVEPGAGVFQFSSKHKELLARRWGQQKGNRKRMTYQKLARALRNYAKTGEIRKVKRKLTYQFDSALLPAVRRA
HSF1, sequence (Q00613 whole entry): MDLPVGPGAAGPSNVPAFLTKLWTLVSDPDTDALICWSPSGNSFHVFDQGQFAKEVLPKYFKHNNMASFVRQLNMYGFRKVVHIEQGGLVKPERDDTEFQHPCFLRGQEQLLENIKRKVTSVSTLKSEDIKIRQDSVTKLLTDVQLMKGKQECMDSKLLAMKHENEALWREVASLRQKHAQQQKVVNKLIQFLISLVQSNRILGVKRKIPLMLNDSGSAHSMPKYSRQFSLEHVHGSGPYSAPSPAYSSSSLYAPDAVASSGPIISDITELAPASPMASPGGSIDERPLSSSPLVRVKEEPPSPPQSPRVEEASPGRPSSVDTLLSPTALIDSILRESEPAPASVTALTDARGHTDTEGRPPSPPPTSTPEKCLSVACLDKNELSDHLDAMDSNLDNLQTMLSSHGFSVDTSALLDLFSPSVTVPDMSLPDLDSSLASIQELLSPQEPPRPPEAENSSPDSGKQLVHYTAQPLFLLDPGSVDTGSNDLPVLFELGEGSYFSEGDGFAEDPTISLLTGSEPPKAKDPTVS

For the sequence GTTAAG, the binding signal with FLI1 was 1.04 fold enrichment (6-mer frequency, TF over GST control); in the experiment with ELK1, 1.12 fold enrichment (6-mer frequency, TF over GST control); with GABPA, 1.07 fold enrichment (6-mer frequency, TF over GST control); in the experiment with ERG, 1.05 fold enrichment (6-mer frequency, TF over GST control); in the experiment with ELF1, 1.04 fold enrichment (6-mer frequency, TF over GST control); with EHF, 1.01 fold enrichment (6-mer frequency, TF over GST control). For the same sequence, the binding signal is 1.01 fold enrichment (6-mer frequency, TF over GST control) with SPI1; 1.02 fold enrichment (6-mer frequency, TF over GST control) in the experiment with SPIB; 1.05 fold enrichment (6-mer frequency, TF over GST control) with ELK3; 1.02 fold enrichment (6-mer frequency, TF over GST control) in the experiment with FEV; 1.03 fold enrichment (6-mer frequency, TF over GST control) with ETV5; 1.3 fold enrichment (6-mer frequency, TF over GST control) with HSF1. Also, the binding signal with SPIC was 1.06 fold enrichment (6-mer frequency, TF over GST control); with ELF4, 1.1 fold enrichment (6-mer frequency, TF over GST control); with ELK4, 1.06 fold enrichment (6-mer frequency, TF over GST control); in the experiment with ETV2, 1.1 fold enrichment (6-mer frequency, TF over GST control); in the experiment with ELF3, 1.06 fold enrichment (6-mer frequency, TF over GST control); with CRX, 1.87 fold enrichment (6-mer frequency, TF over GST control).
